PubChem BioAssay AID504773 (Broad Institute, 2011)
Entries with a potency or affinity are not part of this list. Calls of active or inactive are those of the source.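 How the source made its calls: active means polarization signal falls with dose and the fitted half-maximal concentration is at or below ten times the sample's top valid dose; inconclusive means flat curve at 30 to 70% inhibition, or poor fit; inactive means signal rises, flat within 30%, or potency beyond limit.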

Biological target: Golgi-associated PDZ and coiled-coil motif-containing protein (Homo sapiens) (UniProt Q9HD26)
Assay: CAL PDZ peptide-binding inhibitors, dose response, biochemical, fluorescence polarization, Cerulean-tagged CAL PDZ, cherry-picks (AID 504773)
Details: 1 h; series mostly up to 50 µM

outcome, inactive:
O=C(NCCc1cnc[nH]1)c1cccs1
CCOC(=O)/C(N=Nc1ccc2c(c1)OCO2)=C(\C)O
Cc1ccnc(SCC(=O)N2CCC(C(N)=O)CC2)n1
Cc1ccc2nc(-c3cccc(Br)c3)cc(C(=O)NC3=NCCS3)c2c1
Cc1ccc(-c2[nH]c3ccccc3c2SCCN)cc1
C(=N\N1CCOCC1)/c1nc(-c2ccccc2)n2ccccc12
COc1ccc(CCn2c(=S)[nH]c3ccc(N4CCOCC4)cc3c2=O)cc1OC
COCCOC(=O)c1c(C)oc2ccc(OS(C)(=O)=O)cc12
O=C(NCCc1ccccc1)C1CCC(=O)N(CCCN2CCCC2=O)C1 (configuration not stated)
Cc1ccc(CN2CCN(Cc3nc4ccccc4nc3C)CC2CCO)cc1 (configuration not stated)
COCCCNC(=O)c1c[nH]c2ccc(S(=O)(=O)N3CCC(C)CC3)cc2c1=O
CC1CCN(c2nc3c(c(=O)n(C)c(=O)n3C)n2CCSc2nc3ccccc3s2)CC1
S=C(NCCc1ccccc1)N1CCn2cccc2C1c1cccnc1 (configuration not stated)
CN1CCN(c2ccccc2NC(=O)c2ccc(N3CCCC3)c([N+](=O)[O-])c2)CC1
O=C(/C=C/c1cccs1)Nc1scc(-c2ccccc2)c1C(=O)O
Cc1cc(SC2CCOC2=O)nc2ccccc12 (configuration not stated)
Cc1ccc2nc(NS(C)(=O)=O)sc2c1
COc1cc(Cl)c(CN2CCCC(CO)(Cc3cccc(Cl)c3)C2)cc1OC (configuration not stated)
CC(=O)NC(Cc1ccccc1)C(C)=O (configuration not stated)
CCC(C(=O)NN1C(=O)c2ccccc2C1=O)c1ccccc1 (configuration not stated)
CCOC(=O)/C=C/C(=O)OCC(=O)Nc1ccc([N+](=O)[O-])cc1
Oc1ccccc1N=Cc1c(O)ccc2oc3c(c12)CCCC3
COC(=O)C(C(=O)OC)c1ccc(N)cc1
COc1cc(NC(=O)c2cccs2)ccc1NC(=O)c1ccccc1Cl
Cc1ccc2nc(CSc3nnc(-c4ccncc4)n3C)cc(=O)n2c1
COc1ccc(Cl)cc1C(=O)Nc1ccc2c(c1)OCCO2
CS(=O)(=O)N1CCN(C(=O)c2ccc3c(c2)OCCO3)CC1
N#Cc1ccc(CC(=O)c2ccccc2)[nH]c1=O
Cc1cccc(-n2nc(C)c3c2NC2=C(C(=O)CCC2)C3c2ccccn2)c1 (configuration not stated)
O=C(NCc1ccc(Cl)cc1)C(=O)NCC1OCCN1C(=O)c1ccc(Cl)cc1 (configuration not stated)
COc1cc(OC)cc(C(=O)N[C@H](C(=O)Nc2nc3ccc(S(C)(=O)=O)cc3s2)C(C)C)c1
C/C(=N/N1CCN(c2ccccn2)CC1)c1ccc([N+](=O)[O-])cc1
Cc1nc2ccc(Br)cn2c1C(=O)N/N=C\c1ccc(C(C)C)cc1
FC(F)(F)c1cc(-c2cccs2)nc2ncnn12
O=C(N/N=C/c1ccc(OCc2ccccc2)cc1)c1ccc(O)cc1
CCC(=O)N1CCC(C(N)=O)(N2CCCCC2)CC1
COC(=O)c1cccc([N+](=O)[O-])c1CS(=O)(=O)c1ccc(C)cc1
